In the library only some 19% were active in any assay of this set; here they are far more common.
DT40 TDP1 CPT: growth inhibition of DT40 Tdp1-/-;hTDP1 cells with camptothecin (screen for TDP1 inhibitors); chicken DT40 Tdp1-/-;hTDP1 cells + 20 nM CPT, ATP luminescence, 48 h; Potency, µM (doses to about 46.2 µM), for inactives: at the highest dose activity change, negative = growth inhibition, hits mostly inhibitors; hit rate 12% among 420,000; further: potency means the concentration at half of the fitted maximal effect; nearly all actives have a fitted effect of over 55% in size
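Chicken DT40 Tdp1-/- cells stably complemented with human TDP1 were seeded at 400 cells/well in medium containing 20 nM camptothecin, exposed to pin-transferred compounds, and grown at 37 °C for at least 48 hr. Viability was read as ATP luminescence.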
HT1080 IDH1KD tx: HT-1080 IDH1 knockdown cell toxicity (counter line). HT-1080 IDH1 knockdown viability, ATP luminescence, 48 h. Potency, µM (titrated, usually from 46.1 µM), without a hit: at the highest dose activity, negative = toxicity, hits mostly cytotoxic. hit rate 2% among 360,000. AID 686971;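 further: potency means the concentration at half of the fitted maximal effect; 0% = DMSO wells and -100% = cell-free medium wells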
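HT-1080-IDH1KD cells (IDH1 knocked down), 750/well in RPMI with 5% FBS, treated with compound 48 h at 37 degrees C. Viability by CellTiter-Glo luminescence, normalised to DMSO and no-cell wells; concentration-response curves classed.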
IL-1B inflam inh: inflammasome signaling inhibition, IL-1 beta readout; activity change, % at 57.5 µM; THP-1 LPS/ATP IL-1B secretion, AlphaLISA, 16 h; stronger effect = lower value; hit rate 4.7% among 360,000; AID 743279; in the data active means activity change below about -50%; inconclusive means mostly about -30% to -49%
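Secreted IL-1B measured by AlphaLISA bead assay after 16 h compound exposure of THP-1 cells; compounds (final up to 57.5 uM) added 1 h before LPS (250 ng/mL) and ATP (1.25 mM) stimulation; lower signal means less secretion.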
TDP1 cell noCPT: qHTS for Inhibitors of human tyrosyl-DNA phosphodiesterase 1 (TDP1): qHTS in cells in absence of CPT. DT40 Tdp1-/- hTDP1 cells, no CPT, ATP luminescence, 48 h. Potency, µM (highest dose often 46.2 µM), inactives show at the top dose activity change, negative = growth inhibition, hits mostly inhibitors. hit rate 15% among 420,000. AID 686978, 2013; further: potency means the concentration at half of the fitted maximal effect; nearly all actives have a fitted effect of over 55% in size
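Growth kinetics read by CellTiter-Glo luminescence after ≥48 hr at 37 °C. Cells: DT40 Tdp1-/- stably carrying human TDP1, 400 per well, compound exposure in the absence of CPT (DMSO vehicle).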
HT1080NT lethal: kills 2HG-producing HT-1080-NT fibrosarcoma cells; HT-1080-NT fibrosarcoma viability, CellTiter-Glo ATP luminescence, 48 h; Potency, µM (doses to about 46.1 µM), for inactives: at the top dose activity, negative = less viability, hits mostly cytotoxic; hit rate 1.6% among 360,000;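 further: NT is the 2HG producing partner of a matched IDH1 knockdown line; potency means the concentration at half of the fitted maximal effect; 0% = DMSO-treated cells and -100% = media-only wells without cells; nearly all actives have a fitted effect of over 55% in size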
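Viability by CellTiter-Glo luminescence after 48 h compound exposure at 37C of HT-1080-NT cells (750/well, RPMI, 5% FBS). % activity scaled between DMSO wells and medium-only wells, then curve-fitted and categorized by curve class.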
An asterisk follows results filed as active; ? = inconclusive; . = not tested or not shown; ! = a repeat was not active. Unless noted, the call rests on the fitted dose curve; in most records, active means well fitted curve in the direction sought with a large enough effect; inconclusive means small, poorly fitted or top-dose-only effect, or another doubt; inactive means no such curve, though single readings can be large; an effect the other way counts as inactive or inconclusive. Unless noted, on the % scale 0 is the no-effect control and ±100 the full control effect.

SMILES	DT40 TDP1 CPT	HT1080 IDH1KD tx	IL-1B inflam inh	TDP1 cell noCPT	HT1080NT lethal
COc1cccc(C(=O)NCCS(=O)(=O)N2CC(C)CC(C)C2)c1 (centres undefined)	5%	4%	0	-9%	10%
C=CCNc1nc2ccccc2nc1NS(=O)(=O)c1ccc(Br)cc1	-19%	-24%	13	-26%	?
CCOc1ccc(OCC)c(NC(=O)c2cc(S(=O)(=O)N3CCCC3)cn2C)c1	-22%	.	.	?	.
O=C(NCc1ccncc1)[C@@H]1CCCN1C(=O)[C@H]1CCCN1C(=O)c1cccc2ccccc12	0%	5%	69	-30%	4%
O=C(c1cccc(F)c1)N1CCC2(CC1)CCN(c1ccncc1)CC2	7.3µM*	.	.	18µM*	.
O=C(CNc1cccc(F)c1)Nc1cccc(S(=O)(=O)N2CCCCC2)c1	13%	2%	22	-10%	21%
Cc1cccc(C)c1OCc1cc(C(=O)N2CCN(c3ccc(F)cc3)CC2)no1	?	-15%	-51*	-24%	-4%
CCCc1noc(-c2ccc(NCc3ccc(C)cc3)c([N+](=O)[O-])c2)n1	?	.	.	-27%	.
c1ccc(-c2nc(-c3ccccn3)no2)cc1	16µM*	10µM*	22	?	13µM*
COc1ccccc1-n1c(-c2ccccc2)n[nH]c1=S	22%	2.6µM*	21	2%	?
CC[C@]12c3[nH]c4cc(CCC(=O)N(C)C)ccc4c3CCN1C(=O)[C@@H](CC(=O)NCc1cccc(C(F)(F)F)c1)C[C@@H]2C(=O)N1CCN(C(=O)c2ccco2)CC1	21µM*	3%	-28	?	7%
CCN(CC)S(=O)(=O)c1cccc(C(=O)Nc2cc3oc4ccccc4c3cc2OC)c1	16µM*	6%	13	18µM*	2%
CC(C)OP(=O)(OC(C)C)/C(C=O)=N\Nc1ccc([N+](=O)[O-])cc1	16µM*	16µM*	-90*	?	21µM*
COc1ccc(-c2csc(C(C)(O)c3cccnc3)n2)cn1 (centres undefined)	?	1%	49	-27%	15%
COC(=O)c1ccc2c(=O)n(CCCCCC(=O)N3CCN(c4ccc(F)cc4)CC3)c(=O)[nH]c2c1	16µM*	20%	28	12µM*	9%
COc1cc2cc(CCO)oc(=O)c2cc1OC	-1%	4%	-3	-2%	0%
O=C(NCc1ccc2c(c1)OCO2)C1CCN(S(=O)(=O)c2cccs2)CC1	-20%	2%	-11	-10%	13%
CC(C)NC(=O)OC1CC2CC1[C@H]1CCCCN1C2=O (some centres undefined)	4%	5%	33	-9%	20%
CC(=O)c1ccc(NC(=O)CN(C)S(=O)(=O)c2cc3c(cc2Cl)NC(=O)CO3)cc1	-16%	.	.	?	.
COc1ccc(-c2cc(C)cc3c2OC(CNC(=O)/C=C/c2ccncc2)C3)nn1 (centres undefined)	-58%	.	.	?	.
COC/C=C/C1=CC2=CC(=O)C(C)(OC(=O)c3cnc4ccccc4n3)C(=O)C2=CN1CC1CC1 (centres undefined)	-21%	4%	3	?	1%
CN(C)CCCNC(=O)C[C@H]1C[C@H](C(=O)N2CCOCC2)[C@@]2(C)c3[nH]c4cc(CCC(=O)N(C)C)ccc4c3CCN2C1=O	?	2%	15	-4%	-1%
O=C1CCc2cc(NS(=O)(=O)c3ccc([N+](=O)[O-])cc3)cc3c2N1CC3	-6%	-2%	26	-8%	-5%
CCOCCCn1c(C)nc2c(c1=O)c1nc3ccccc3nc1n2CCC1=CCCCC1	?	?	-73*	?	?
CCn1c(=O)[nH]c(=O)c2c(N)c(C(=O)c3ccccc3OC)sc21	-18%	10%	9	-26%	2%
SMILES	DT40 TDP1 CPT	HT1080 IDH1KD tx	IL-1B inflam inh	TDP1 cell noCPT	HT1080NT lethal
CCc1c(O)nc(SC2CC(=O)N(c3ccc(F)c(Cl)c3)C2=O)[nH]c1=O (centres undefined)	18%	14%	27	8%	10%
CCOC(=O)CNC(=O)Nc1cc(C(C)(C)C)nn1-c1ccccc1	-2%	15%	-3	3%	6%
CC(C)n1c(N2CCN(C(=O)c3cccs3)CC2)nc2ccccc21	?	-3%	-9	23µM*	-3%
O=C(Nc1cccc(CNCCc2c[nH]c3ccccc23)c1)c1ccccc1Cl	?	?	?	18µM*	?
COc1ccc(-c2onc(C)c2C)cc1S(=O)(=O)N(C)Cc1ccccc1	21µM*	.	.	23µM*	.
COc1cc(/C=C/C(=O)OCC(=O)NCCc2ccccc2)cc(OC)c1OC	1%	-4%	17	-4%	-4%
CCOC(=O)c1cccc(NC(=O)c2ccc3c(c2)C(=O)N(CC2CCCO2)C3=O)c1 (centres undefined)	-2%	-4%	-10	1%	12%
COc1ccc([C@H]2CC(=O)C=C(c3ccc4ccn(C)c4c3)C2)cc1	?	?	?	18µM*	?
CC(C)Oc1cccc(C(=O)C2CCCN(Cc3ccc(Oc4ncccn4)cc3)C2)c1 (centres undefined)	5%	-28%	-21	?	?
CCOc1ccc(CNCc2c(C(=O)O)n(Cc3ccccc3F)c3cc(OC)ccc23)cc1	18µM*	.	.	5.8µM*	.
Cc1ccc(Cl)cc1N1CCN(C(=O)c2ccc(CS(=O)(=O)c3ccccc3C)o2)CC1	?	.	.	18µM*	.
Cc1onc(-c2c(Cl)cccc2Cl)c1C(=O)N/N=C(\N)COc1ccc(Cl)cc1	5.2µM*	?	50	5.2µM*	?
CC(NCC(=O)Nc1cc(S(=O)(=O)N2CCCCCC2)ccc1Cl)c1ccccc1 (centres undefined)	18µM*	-24%	-10	13µM*	?
CSc1ccc(CN2CCC(N3CCC(C(=O)NC4CC4)CC3)CC2)cc1	21µM*	-24%	-28	8.2µM*	-5%
COC(=O)[C@]12CCCCC=C1N(CCC1=CCCCC1)C(=O)[C@H](CC(=O)NCCc1ccccc1OC)C2	16µM*	?	-52*	?	?
O/N=C/c1cc2ccccc2n1Cc1ccccc1F	-25%	-22%	-23	?	-23%
O=C1NC(=O)C(c2ccccc2[N+](=O)[O-])=C1Nc1ccc(O)c(Cl)c1	7.3µM*!	-3%	48	27µM*!	-1%
